TDP1 cell CPT: DT40-hTDP1 cell growth loss with CPT | chicken DT40 Tdp1-/-;hTDP1 cells + 20 nM CPT, ATP luminescence, 48 h | Potency, µM (titrated, usually from 46.2 µM), actives largely listed as inhibitors | 12% of 420,000 active | AID 686979; also: nearly all actives have a fitted effect of over 55% in size
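Chicken DT40 Tdp1-/- cells stably complemented with human TDP1 were seeded at 400 cells/well in medium containing 20 nM camptothecin, exposed to pin-transferred compounds, and grown at 37 °C for at least 48 hr. Viability was read as ATP luminescence.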
TDP1 cell noCPT: qHTS for Inhibitors of human tyrosyl-DNA phosphodiesterase 1 (TDP1): qHTS in cells in absence of CPT | DT40 Tdp1-/- hTDP1 cells, no CPT, ATP luminescence, 48 h | Potency, µM (top dose mostly 46.2 µM), most hits filed as inhibitors | 15% of 420,000 active | AID 686978, 2013; also: nearly all actives have a fitted effect of over 55% in size
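Chicken DT40 Tdp1-/- cells complemented with human TDP1, screened without camptothecin (DMSO vehicle only), 400 cells/well. Compounds pin-transferred, cells incubated at 37 °C for at least 48 hr. Growth read as ATP-dependent luminescence (CellTiter-Glo, 30 min at RT).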
IL1B secr inh: blocks inflammasome-driven IL-1 beta release. THP-1 LPS/ATP IL-1B secretion, AlphaLISA, 16 h; stronger effect = lower value. activity change, % at 57.5 µM. 4.7% of 360,000 active. AID 743279; in the data active = activity change below about -50%; inconclusive = mostly about -30% to -49%
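Secreted IL-1B measured by AlphaLISA bead assay after 16 h compound exposure of THP-1 cells; compounds (final up to 57.5 uM) added 1 h before LPS (250 ng/mL) and ATP (1.25 mM) stimulation; lower signal means less secretion.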
HT1080 IDH1KD tx: HT-1080 IDH1 knockdown cell toxicity (counter line); 2% of 360,000 active; Potency, µM (series often up to 46.1 µM), most hits filed as cytotoxic; HT-1080 IDH1 knockdown viability, ATP luminescence, 48 h
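Cytotoxicity counter-line: IDH1KD HT-1080, 48 h, CellTiter-Glo. Curves classed by r2, magnitude and activity.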
HT1080NT lethal: kills 2HG-producing HT-1080-NT fibrosarcoma cells | HT-1080-NT fibrosarcoma viability, CellTiter-Glo ATP luminescence, 48 h | Potency, µM (titrated, usually from 46.1 µM), hits mostly cytotoxic | 1.6% of 360,000 active | AID 686970;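 also: NT is the 2HG producing partner of a matched IDH1 knockdown line; nearly all actives have a fitted effect of over 55% in size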
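HT-1080-NT; 750 cells/well; 5% FBS RPMI; 48 h compound, 37 degrees C; CellTiter-Glo luminescence; curve fitting and curve-class assignment.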
Large screens that a line does not name were inactive. In the library only some 19% were active in any assay of this set; here they are far more common. Unless noted, calls follow the shape of the dose curve; as a rule, active = well fitted curve in the direction sought with a large enough effect; inconclusive = small, poorly fitted or top-dose-only effect, or another doubt; inactive = no such curve, though single readings can be large; an effect the other way counts as inactive or inconclusive.

CN(Cc1ccccc1)C(=O)c1ccc(NC(=O)Cc2cccc(NC(=O)C3CCN(C(=O)C4CCCCC4)CC3)c2)cc1	TDP1 cell CPT inconclusive, TDP1 cell noCPT inconclusive
COc1ccc(NC(=O)CSc2nc(-c3cc(OC)c(OC)c(OC)c3)[nH]c2-c2ccc(F)cc2)cc1	TDP1 cell CPT inconclusive, TDP1 cell noCPT 23µM (no result: IL1B secr inh, HT1080 IDH1KD tx, HT1080NT lethal)
CS(=O)(=O)N1CCN(c2ccccc2NC(=O)c2ccc3c(c2)OCCO3)CC1	TDP1 cell CPT inconclusive, TDP1 cell noCPT inconclusive
O=C1c2ccccc2C(c2nnnn2-c2ccc3c(c2)OCCO3)N1Cc1cccnc1 (configuration not stated)	TDP1 cell noCPT inconclusive
Cn1cccc1/C=N/n1c(-c2ccccc2)n[nH]c1=S	none
O=C(CCc1ccccc1)NC(c1cccs1)c1cc(Cl)c2cccnc2c1O (configuration not stated)	TDP1 cell CPT 3.7µM, TDP1 cell noCPT 4.1µM, HT1080 IDH1KD tx inconclusive, HT1080NT lethal inconclusive
CCCCOc1cccc(C(=O)NNC(=S)NC2CCCCC2)c1	TDP1 cell CPT inconclusive, TDP1 cell noCPT 16µM
COc1ccc2c(c1)C1OCCC1C(c1ccco1)N2 (configuration not stated)	TDP1 cell CPT 23µM, TDP1 cell noCPT inconclusive, IL1B secr inh inconclusive, HT1080 IDH1KD tx inconclusive, HT1080NT lethal inconclusive
O=C(NC1CCCC1)C(c1ccc(F)cc1)N(Cc1ccccc1)C(=O)c1csnn1 (configuration not stated)	TDP1 cell noCPT inconclusive
C=C1CC[C@@H]2[C@](C)(CO)[C@H](O)CC[C@@]2(C)[C@@H]1C/C=C1/C(=O)OCC1O (some centres not stated)	TDP1 cell CPT 14.6µM, TDP1 cell noCPT 8.2µM, IL1B secr inh -87.2, HT1080 IDH1KD tx inconclusive, HT1080NT lethal inconclusive
CCCCNc1nc2c(c(=O)n(Cc3ccc(Cl)c(Cl)c3)c(=O)n2C)n1C	TDP1 cell CPT inconclusive, TDP1 cell noCPT 29µM (no result: IL1B secr inh, HT1080 IDH1KD tx, HT1080NT lethal)
O=C(Nc1cccc(C(F)(F)F)c1)c1csc(-c2ccncc2)n1	TDP1 cell noCPT inconclusive, IL1B secr inh inconclusive
COc1ccc(S(=O)(=O)N2CCCC(C(=O)N3CCN(Cc4ccccc4)CC3)C2)cc1Cl (configuration not stated)	TDP1 cell CPT 21µM, TDP1 cell noCPT 15µM, IL1B secr inh inconclusive
CN(C)C(=S)NCc1ccccc1	TDP1 cell CPT 23µM, TDP1 cell noCPT 10µM
CC1CCc2c(C(=O)N3CCN(S(=O)(=O)c4cccs4)CC3)csc2C1 (configuration not stated)	none
COCOCCn1cc(CN2CCS(=O)(=O)N(Cc3ccc(-c4cccc(N(C)C)c4)cc3)C(C(C)C)C2=O)nn1 (configuration not stated)	TDP1 cell CPT 15µM, TDP1 cell noCPT 21µM
COc1cccc(CN2CC(C(=O)N3CCN(C(C)C)CC3)CCC2=O)c1 (configuration not stated)	none
CC(=O)Nc1ccc(-c2ccnc3c2CC(C)(C(=O)Nc2cccc(OC(F)(F)F)c2)O3)cc1 (configuration not stated)	TDP1 cell CPT inconclusive, TDP1 cell noCPT 16.4µM, HT1080 IDH1KD tx inconclusive, HT1080NT lethal 25.9µM
O=C(Cc1ccccc1)Nc1nc(-c2ccc(F)c(F)c2)cs1	TDP1 cell CPT 1.84µM, TDP1 cell noCPT inconclusive
Clc1ccc(CSC2=NCCCN2)cc1Cl	TDP1 cell CPT inconclusive, IL1B secr inh inconclusive, HT1080 IDH1KD tx inconclusive, HT1080NT lethal inconclusive
CC(=O)Nc1ccc(-c2csc(NC(=O)Cc3ccccc3F)n2)cc1	TDP1 cell CPT inconclusive, TDP1 cell noCPT inconclusive
Cc1ccc(-c2c(C#N)c(N)nc3c2CCCC3)s1	none
O=S(=O)(Nc1cccc(-c2ccc3nncn3n2)c1)c1cccc(F)c1	none
COc1ccccc1OCC(=O)Nc1ccccc1C(=O)N1CCCCC1	none
CCCC1NC(=O)c2cc3ccccc3cc2-n2c1nc1cc(Cl)ccc1c2=O (configuration not stated)	TDP1 cell CPT inconclusive, TDP1 cell noCPT inconclusive
Cc1cccc(CN2CCc3c(OCC(=O)NCc4ccco4)cccc3C2=O)c1	TDP1 cell CPT inconclusive, TDP1 cell noCPT inconclusive
CCOC(=O)c1ccc(NC(=O)CSc2c(C(C)C)cnc3c2c(=O)n(C)c(=O)n3C)cc1	none (no result: IL1B secr inh, HT1080 IDH1KD tx, HT1080NT lethal)
COc1ccc(OC)c(-c2nn(-c3ccccc3)cc2C(=O)NCC(c2cccs2)N2CCOCC2)c1 (configuration not stated)	TDP1 cell CPT inconclusive, TDP1 cell noCPT inconclusive, IL1B secr inh inconclusive
CN1CCC(NC(=S)NC2CC2)CC1	none
O=C(Cn1cnc([N+](=O)[O-])n1)N/N=C/c1ccccc1O	TDP1 cell CPT 16µM, TDP1 cell noCPT 16µM, HT1080 IDH1KD tx inconclusive, HT1080NT lethal inconclusive
C[C@@H]1CCCCO[C@H](CN(C)Cc2ccc(C(F)(F)F)cc2)[C@@H](C)CN([C@H](C)CO)C(=O)c2cc(NS(=O)(=O)c3cn(C)cn3)ccc2O1	TDP1 cell noCPT inconclusive
C=CCNc1nc(N2CCCCC2)c(C#N)c2c1CN(Cc1ccccc1)CC2	TDP1 cell CPT 23.1µM, TDP1 cell noCPT 23.1µM, HT1080 IDH1KD tx inconclusive, HT1080NT lethal inconclusive
Cc1cc(N2CCN(C)CC2)n2cc(-c3ccc(F)cc3)nc2n1	TDP1 cell noCPT inconclusive
O=C(CC(C(=O)O)P(=O)(c1ccccc1)c1ccccc1)c1ccccc1 (configuration not stated)	IL1B secr inh -50
CC(=O)C1=CCC(c2ccccc2)N(S(=O)(=O)c2ccccc2C)C1 (configuration not stated)	TDP1 cell CPT inconclusive, TDP1 cell noCPT 21µM
Cc1ccc(NC(=O)C(Nc2cccc(C)c2)c2ccccc2)cc1 (configuration not stated)	TDP1 cell CPT inconclusive, TDP1 cell noCPT 18µM
COc1cccc(N2CCN(S(=O)(=O)c3ccc(-c4cnc(C5CC5)o4)cc3)CC2)c1	none
CC(=O)c1ccc(Nc2nc(C(C)N)cs2)cc1 (configuration not stated)	none
C/C(CC1CC2=C(CC1(C)C)C(C)(C)CCC2)=N\NC(N)=S (configuration not stated)	TDP1 cell CPT 6.5µM, TDP1 cell noCPT 5.8µM, IL1B secr inh -74, HT1080 IDH1KD tx 5.6µM, HT1080NT lethal inconclusive
COc1ccc(C2=NNC(=Nc3cc(S(=O)(=O)N(C)C)ccc3C)SC2)c(OC)c1	TDP1 cell CPT inconclusive, TDP1 cell noCPT 16µM, IL1B secr inh -54, HT1080 IDH1KD tx inconclusive, HT1080NT lethal inconclusive
Cc1ccc(Cl)cc1NC(=O)Nc1cn(CC(C)C)c(=O)c2ccccc12	none (no result: IL1B secr inh, HT1080 IDH1KD tx, HT1080NT lethal)
Nc1c(NCCC2=CCCCC2)c(=O)[nH]c(=O)n1Cc1ccccc1	TDP1 cell CPT 25.9µM, TDP1 cell noCPT 6.51µM
COCCCn1c(-c2ccc(Cl)cc2)n[nH]c1=S	none
O=C(NCc1ccccc1)C1C(c2ccccc2)=Nc2ccccc2N1C(=O)c1ccncc1 (configuration not stated)	none

Source: PubChem
